Of roughly 7,900 targets only a part is listed; those with a hit were picked by preference. About 0.6% of all pairs of compound and target were hits.
Compound: C#Cc1cccc(Nc2ncnc3cc(OCCOC)c(OCCOC)cc23)c1 [erlotinib]
Assay: log2 fold change, soluble protein after heating vs DMSO (PISA); higher = thermal stabilisation; K562 cells, 10 uM, 30 min; active = over 0.2 and 3.5 SD of the protein, either way, in both replicates (recomputed)
In short: (§1)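 K562 cells at 2×10^6 cells/mL were treated for 30 min with 10 μM compound, and aliquots were heated for 3 min over 48°C-58°C before pooling. Extraction used PBS with 0.5% NP-40 at 4°C, and soluble protein was the supernatant after 21,000xg for 90 min, measured by TMTpro 16plex LC-MS/MS with channel sums equalised. Thermal stability values, relative to control samples and from duplicates, are log2 fold changes.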

UniProt Q15833, sequence (Q15833 whole entry, looked up): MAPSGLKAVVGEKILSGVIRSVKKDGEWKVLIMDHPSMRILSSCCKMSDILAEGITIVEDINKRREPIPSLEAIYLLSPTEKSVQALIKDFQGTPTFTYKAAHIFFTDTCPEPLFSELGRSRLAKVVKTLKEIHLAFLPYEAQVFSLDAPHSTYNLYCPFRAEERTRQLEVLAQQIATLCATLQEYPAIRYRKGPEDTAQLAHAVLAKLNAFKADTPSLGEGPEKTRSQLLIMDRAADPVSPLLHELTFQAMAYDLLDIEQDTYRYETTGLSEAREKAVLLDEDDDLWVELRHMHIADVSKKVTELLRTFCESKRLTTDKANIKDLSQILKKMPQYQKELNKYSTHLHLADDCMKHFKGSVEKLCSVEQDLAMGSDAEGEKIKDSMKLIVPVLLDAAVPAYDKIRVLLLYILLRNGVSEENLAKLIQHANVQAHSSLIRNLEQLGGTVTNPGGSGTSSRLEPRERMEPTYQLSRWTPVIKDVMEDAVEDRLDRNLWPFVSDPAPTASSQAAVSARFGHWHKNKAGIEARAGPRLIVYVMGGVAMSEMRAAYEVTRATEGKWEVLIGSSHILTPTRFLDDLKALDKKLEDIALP
UniProt Q9Y5L4, sequence (Q9Y5L4 whole entry, looked up): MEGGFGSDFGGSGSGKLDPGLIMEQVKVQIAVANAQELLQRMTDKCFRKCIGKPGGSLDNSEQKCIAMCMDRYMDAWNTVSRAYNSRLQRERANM
UniProt O60493, sequence (O60493 whole entry, looked up): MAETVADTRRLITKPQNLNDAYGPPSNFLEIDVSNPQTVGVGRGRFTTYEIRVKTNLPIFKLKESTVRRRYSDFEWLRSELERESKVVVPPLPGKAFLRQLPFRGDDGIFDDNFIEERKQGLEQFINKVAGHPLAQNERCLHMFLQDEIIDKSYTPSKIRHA
UniProt Q01082, sequence (Q01082 whole entry, looked up): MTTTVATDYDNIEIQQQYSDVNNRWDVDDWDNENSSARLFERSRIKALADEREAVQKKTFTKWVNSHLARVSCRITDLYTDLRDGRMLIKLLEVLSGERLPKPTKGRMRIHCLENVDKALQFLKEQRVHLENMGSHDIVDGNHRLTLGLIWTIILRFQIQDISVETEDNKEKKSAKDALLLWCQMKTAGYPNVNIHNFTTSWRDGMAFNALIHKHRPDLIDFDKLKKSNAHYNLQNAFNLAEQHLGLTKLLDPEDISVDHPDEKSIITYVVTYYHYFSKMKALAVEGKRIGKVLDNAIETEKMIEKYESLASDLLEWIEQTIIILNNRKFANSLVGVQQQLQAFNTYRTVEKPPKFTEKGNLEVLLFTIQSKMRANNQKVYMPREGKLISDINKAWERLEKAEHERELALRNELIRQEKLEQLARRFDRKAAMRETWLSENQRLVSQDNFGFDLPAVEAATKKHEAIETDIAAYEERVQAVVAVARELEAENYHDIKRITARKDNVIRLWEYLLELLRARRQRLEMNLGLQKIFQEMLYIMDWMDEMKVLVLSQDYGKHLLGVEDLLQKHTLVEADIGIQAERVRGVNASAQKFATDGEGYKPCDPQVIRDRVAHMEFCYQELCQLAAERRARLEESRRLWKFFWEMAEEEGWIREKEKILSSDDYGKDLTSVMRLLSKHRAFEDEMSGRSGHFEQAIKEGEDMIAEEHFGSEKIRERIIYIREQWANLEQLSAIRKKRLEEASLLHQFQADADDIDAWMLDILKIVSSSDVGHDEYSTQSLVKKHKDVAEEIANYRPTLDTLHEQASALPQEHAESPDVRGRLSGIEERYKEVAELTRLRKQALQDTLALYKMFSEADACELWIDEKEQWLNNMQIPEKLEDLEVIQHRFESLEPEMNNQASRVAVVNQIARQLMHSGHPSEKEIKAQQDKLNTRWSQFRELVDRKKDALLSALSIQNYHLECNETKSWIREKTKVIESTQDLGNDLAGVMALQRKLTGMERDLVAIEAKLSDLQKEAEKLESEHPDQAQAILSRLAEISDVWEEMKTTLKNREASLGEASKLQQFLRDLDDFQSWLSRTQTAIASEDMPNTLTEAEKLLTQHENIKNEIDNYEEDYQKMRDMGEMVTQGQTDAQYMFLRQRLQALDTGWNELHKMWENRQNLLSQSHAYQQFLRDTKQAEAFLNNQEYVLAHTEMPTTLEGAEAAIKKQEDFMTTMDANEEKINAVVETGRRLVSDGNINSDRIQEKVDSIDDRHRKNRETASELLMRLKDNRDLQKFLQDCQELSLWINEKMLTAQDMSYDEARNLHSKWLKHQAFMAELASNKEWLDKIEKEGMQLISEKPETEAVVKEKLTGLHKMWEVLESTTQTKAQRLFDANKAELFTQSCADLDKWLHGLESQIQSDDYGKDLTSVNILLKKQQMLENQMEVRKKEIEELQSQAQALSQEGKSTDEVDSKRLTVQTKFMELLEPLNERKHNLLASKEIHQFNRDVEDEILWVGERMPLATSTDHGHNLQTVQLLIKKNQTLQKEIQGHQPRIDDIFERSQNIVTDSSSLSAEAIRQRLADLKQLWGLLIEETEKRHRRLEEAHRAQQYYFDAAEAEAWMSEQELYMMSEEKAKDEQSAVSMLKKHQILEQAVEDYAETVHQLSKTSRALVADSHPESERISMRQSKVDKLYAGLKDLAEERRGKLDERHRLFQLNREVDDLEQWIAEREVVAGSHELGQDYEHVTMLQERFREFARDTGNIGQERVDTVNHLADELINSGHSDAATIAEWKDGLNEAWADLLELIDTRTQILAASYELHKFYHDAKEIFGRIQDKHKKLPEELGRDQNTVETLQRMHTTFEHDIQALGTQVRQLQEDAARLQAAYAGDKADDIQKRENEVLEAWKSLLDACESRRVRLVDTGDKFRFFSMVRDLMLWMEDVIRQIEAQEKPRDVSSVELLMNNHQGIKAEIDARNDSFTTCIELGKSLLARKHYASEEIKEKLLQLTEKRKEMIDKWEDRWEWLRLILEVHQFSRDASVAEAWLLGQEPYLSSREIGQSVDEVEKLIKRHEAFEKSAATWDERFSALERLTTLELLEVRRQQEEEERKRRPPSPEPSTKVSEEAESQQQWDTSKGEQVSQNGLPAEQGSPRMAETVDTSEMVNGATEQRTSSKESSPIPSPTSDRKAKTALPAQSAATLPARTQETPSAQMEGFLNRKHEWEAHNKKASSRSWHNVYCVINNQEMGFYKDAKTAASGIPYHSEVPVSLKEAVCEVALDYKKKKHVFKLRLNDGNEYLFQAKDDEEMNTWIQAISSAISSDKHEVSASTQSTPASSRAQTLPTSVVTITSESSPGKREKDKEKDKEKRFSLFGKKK
UniProt Q9H5Q4, sequence (Q9H5Q4 whole entry, looked up): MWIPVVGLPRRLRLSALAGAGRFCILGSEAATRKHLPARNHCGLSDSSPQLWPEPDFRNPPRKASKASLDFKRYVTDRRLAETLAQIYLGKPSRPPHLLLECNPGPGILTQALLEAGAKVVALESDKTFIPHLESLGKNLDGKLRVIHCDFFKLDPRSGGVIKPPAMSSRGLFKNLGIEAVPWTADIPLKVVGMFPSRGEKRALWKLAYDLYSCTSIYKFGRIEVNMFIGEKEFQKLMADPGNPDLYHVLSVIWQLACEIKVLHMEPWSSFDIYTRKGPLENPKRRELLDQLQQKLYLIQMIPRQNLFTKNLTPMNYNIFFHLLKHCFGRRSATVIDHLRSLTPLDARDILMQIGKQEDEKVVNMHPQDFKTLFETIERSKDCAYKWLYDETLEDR
UniProt Q9C0B7, sequence (Q9C0B7 whole entry, looked up): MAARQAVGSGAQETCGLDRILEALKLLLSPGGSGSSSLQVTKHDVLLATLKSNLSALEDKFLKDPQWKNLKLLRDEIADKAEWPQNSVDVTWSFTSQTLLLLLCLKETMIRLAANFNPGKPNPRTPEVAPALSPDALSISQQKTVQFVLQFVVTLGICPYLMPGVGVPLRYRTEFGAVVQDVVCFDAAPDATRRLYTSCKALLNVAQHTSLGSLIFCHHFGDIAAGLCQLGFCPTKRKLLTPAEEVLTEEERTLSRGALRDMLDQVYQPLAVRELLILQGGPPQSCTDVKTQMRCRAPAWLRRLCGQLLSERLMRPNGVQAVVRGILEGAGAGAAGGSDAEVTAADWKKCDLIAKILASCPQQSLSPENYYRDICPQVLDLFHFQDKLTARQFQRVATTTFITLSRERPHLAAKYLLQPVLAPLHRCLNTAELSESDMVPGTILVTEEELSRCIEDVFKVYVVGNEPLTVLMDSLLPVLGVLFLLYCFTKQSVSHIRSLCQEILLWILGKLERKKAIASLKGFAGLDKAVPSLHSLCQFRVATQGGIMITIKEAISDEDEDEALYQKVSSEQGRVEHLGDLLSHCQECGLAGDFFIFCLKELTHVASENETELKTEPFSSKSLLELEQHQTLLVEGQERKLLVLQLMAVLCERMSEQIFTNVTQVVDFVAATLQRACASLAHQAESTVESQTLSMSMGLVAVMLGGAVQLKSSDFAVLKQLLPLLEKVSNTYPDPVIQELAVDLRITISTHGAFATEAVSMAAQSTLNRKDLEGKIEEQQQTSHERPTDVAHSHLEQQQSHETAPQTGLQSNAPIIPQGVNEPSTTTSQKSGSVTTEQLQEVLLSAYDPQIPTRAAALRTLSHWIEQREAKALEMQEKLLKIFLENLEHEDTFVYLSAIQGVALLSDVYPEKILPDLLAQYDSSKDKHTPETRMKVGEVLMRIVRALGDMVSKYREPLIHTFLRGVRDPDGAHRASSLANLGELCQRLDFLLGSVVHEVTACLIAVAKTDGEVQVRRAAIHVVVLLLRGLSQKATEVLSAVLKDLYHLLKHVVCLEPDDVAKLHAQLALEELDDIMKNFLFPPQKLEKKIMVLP
UniProt Q16385, sequence (Q16385 whole entry, looked up): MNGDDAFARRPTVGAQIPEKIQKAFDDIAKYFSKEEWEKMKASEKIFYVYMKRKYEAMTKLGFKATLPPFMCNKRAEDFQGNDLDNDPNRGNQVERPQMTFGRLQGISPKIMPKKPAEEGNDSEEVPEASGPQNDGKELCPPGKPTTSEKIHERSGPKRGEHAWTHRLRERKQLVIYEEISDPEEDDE

log2 fold change, inactive:
TBC1D23 (UniProt Q9NUY8) 0.043
TFB2M (UniProt Q9H5Q4) 0.007
TGFBRAP1 (UniProt Q8WUH2) 0.064
SNX9 (UniProt Q9Y5X1) -0.005
THRAP3 (UniProt Q9Y2W1) 0.081
SRRM2 (UniProt Q9UQ35) 0.067
SSX2 (UniProt Q16385) -0.068
SMAP (UniProt O00193) -0.006
SMARCA5 (UniProt O60264) 0.103
SPAG9 (UniProt O60271) 0.018
SURF1 (UniProt Q15526) 0.021
TANGO6 (UniProt Q9C0B7) 0.208
SYNE1 (UniProt Q8NF91) 0.155
STAM2 (UniProt O75886) -0.026
SRSF2 (UniProt Q01130) -0.003
SMAD9 (UniProt O15198) -0.001
SPPL2B (UniProt Q8TCT7) 0.021
SUOX (UniProt P51687) 0.044
SPART (UniProt Q8N0X7) 0.024
TLK1 (UniProt Q9UKI8) 0.012
STXBP5 (UniProt Q5T5C0) 0.028
TCOF1 isoform 4 (UniProt Q13428) 0.035
TERF2IP (UniProt Q9NYB0) -0.046
TARS2 (UniProt Q9BW92) 0.042
TM9SF2 (UniProt Q99805) 0.012
TIPRL (UniProt O75663) 0.055
SREK1 isoform 2 (UniProt Q8WXA9) -0.036
SNX3 (UniProt O60493) 0.129
STXBP2 isoform 3 (UniProt Q15833) 0.088
SMPD4 isoform 4 (UniProt Q9NXE4) 0.073
TIMM13 (UniProt Q9Y5L4) 0.018
SPTBN1 (UniProt Q01082) 0.003
SUN2 (UniProt Q9UH99) -0.067
TAOK1 (UniProt Q7L7X3) 0.006
SMARCE1 (UniProt Q969G3) 0.101
SRI (UniProt P30626) -0.042
SNRPB2 (UniProt P08579) -0.032

Compound: C/C(=N\NC(=O)C1=CC(=CC=C1)S(=O)(=O)N2CCOCC2)/C3=C(C=CC(=C3)Cl)O
Assay: as above
In short: as §1

log2 fold change, inactive:
TBC1D23 (UniProt Q9NUY8) 0.012
TFB2M (UniProt Q9H5Q4) 0.094
TGFBRAP1 (UniProt Q8WUH2) 0.217
SNX9 (UniProt Q9Y5X1) 0.047
THRAP3 (UniProt Q9Y2W1) 0.023
SRRM2 (UniProt Q9UQ35) 0.095
SSX2 (UniProt Q16385) -0.078
SMAP (UniProt O00193) 0.026
SMARCA5 (UniProt O60264) 0.044
SPAG9 (UniProt O60271) -0.025
SURF1 (UniProt Q15526) -0.036
TANGO6 (UniProt Q9C0B7) 0.032
STAM2 (UniProt O75886) 0.081
SRSF2 (UniProt Q01130) -0.034
SMAD9 (UniProt O15198) 0.086
SPPL2B (UniProt Q8TCT7) -0.112
SUOX (UniProt P51687) 0.047
SPART (UniProt Q8N0X7) 0.008
TLK1 (UniProt Q9UKI8) 0.038
STXBP5 (UniProt Q5T5C0) 0.039
TCOF1 isoform 4 (UniProt Q13428) -0.005
TERF2IP (UniProt Q9NYB0) 0
TM9SF2 (UniProt Q99805) 0.025
TIPRL (UniProt O75663) 0.097
SREK1 isoform 2 (UniProt Q8WXA9) 0.1
SNX3 (UniProt O60493) 0.074
STXBP2 isoform 3 (UniProt Q15833) 0.139
SMPD4 isoform 4 (UniProt Q9NXE4) 0.064
TIMM13 (UniProt Q9Y5L4) 0
SPTBN1 (UniProt Q01082) 0.067
SUN2 (UniProt Q9UH99) 0.023
TAOK1 (UniProt Q7L7X3) 0.045
SMARCE1 (UniProt Q969G3) 0.04
SRI (UniProt P30626) 0.113
SNRPB2 (UniProt P08579) -0.056

log2 fold change, active:
SYNE1 (UniProt Q8NF91) -0.499
TARS2 (UniProt Q9BW92) -0.721
